# PMC7862700, “An all-to-all approach to the identification of sequence-specific readers for epigenetic DNA modifications on cytosine”
# How the values were obtained:
# Assay in all cases: DAPPL (digital affinity profiling via proximity ligation, sequencing); 10 mM Tris-HCl pH 7.5, 50 mM NaCl, 1 mM DTT, 4% glycerol, room temperature, 30 min; GST-TFs on glutathione beads, 16-mer random dsDNA library, 0.1% formaldehyde crosslink after washing; high values mean tight binding
# FLI1 = biological target: T1, FLI1 (Homo sapiens, UniProt Q01543 1-452); conditions: protein: recombinant; tags: N-terminal GST; dsDNA, one strand shown
# T1 sequence: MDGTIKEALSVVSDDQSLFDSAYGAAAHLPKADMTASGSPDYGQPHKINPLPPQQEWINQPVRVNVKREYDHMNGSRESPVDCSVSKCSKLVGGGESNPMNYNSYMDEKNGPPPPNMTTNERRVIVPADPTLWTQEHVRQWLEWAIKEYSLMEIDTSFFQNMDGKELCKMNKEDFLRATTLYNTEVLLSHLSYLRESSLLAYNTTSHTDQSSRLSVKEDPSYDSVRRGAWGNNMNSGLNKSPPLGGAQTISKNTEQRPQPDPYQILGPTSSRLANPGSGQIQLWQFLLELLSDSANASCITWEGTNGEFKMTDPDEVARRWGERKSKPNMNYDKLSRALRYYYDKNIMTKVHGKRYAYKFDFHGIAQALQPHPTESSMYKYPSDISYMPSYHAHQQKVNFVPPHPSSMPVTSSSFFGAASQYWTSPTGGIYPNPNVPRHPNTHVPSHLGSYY
# Outline: (§1)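 Binding signal is each hexamer's read frequency for a factor divided by its frequency in the tag-only sample. The factors were GST-fused human transcription factors from yeast, captured on glutathione beads, DNA-barcoded and pooled with that sample. Pools were incubated with 200 nmole of a random double-stranded 16-mer DNA library in Tris/NaCl/DTT/glycerol buffer at room temperature for 30 min, then washed, crosslinked with 0.1% formaldehyde, proximity-ligated with BsaI/T4 ligase (1 h, 37 °C), PCR-amplified and sequenced on an Illumina NextSeq500.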
# ELK1 = biological target: T2, ELK1 (Homo sapiens, UniProt P19419 1-428); conditions: protein: recombinant; tags: N-terminal GST; dsDNA, one strand shown
# T2 sequence: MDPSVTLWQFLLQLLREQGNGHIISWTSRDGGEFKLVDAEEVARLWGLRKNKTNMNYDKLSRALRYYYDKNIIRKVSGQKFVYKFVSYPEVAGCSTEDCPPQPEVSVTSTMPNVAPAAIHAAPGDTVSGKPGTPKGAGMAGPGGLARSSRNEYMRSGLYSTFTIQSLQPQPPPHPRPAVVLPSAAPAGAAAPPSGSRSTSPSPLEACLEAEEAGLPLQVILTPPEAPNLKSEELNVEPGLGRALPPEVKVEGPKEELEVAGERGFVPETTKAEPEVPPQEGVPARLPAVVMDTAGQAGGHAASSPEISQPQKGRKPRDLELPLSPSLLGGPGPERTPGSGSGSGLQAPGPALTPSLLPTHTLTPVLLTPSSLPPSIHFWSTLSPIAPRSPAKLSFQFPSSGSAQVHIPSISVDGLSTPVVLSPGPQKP
# Outline: as §1
# GABPA = biological target: T3, GABPA (Homo sapiens, UniProt Q06546 1-454); conditions: protein: recombinant; tags: N-terminal GST; dsDNA, one strand shown
# T3 sequence: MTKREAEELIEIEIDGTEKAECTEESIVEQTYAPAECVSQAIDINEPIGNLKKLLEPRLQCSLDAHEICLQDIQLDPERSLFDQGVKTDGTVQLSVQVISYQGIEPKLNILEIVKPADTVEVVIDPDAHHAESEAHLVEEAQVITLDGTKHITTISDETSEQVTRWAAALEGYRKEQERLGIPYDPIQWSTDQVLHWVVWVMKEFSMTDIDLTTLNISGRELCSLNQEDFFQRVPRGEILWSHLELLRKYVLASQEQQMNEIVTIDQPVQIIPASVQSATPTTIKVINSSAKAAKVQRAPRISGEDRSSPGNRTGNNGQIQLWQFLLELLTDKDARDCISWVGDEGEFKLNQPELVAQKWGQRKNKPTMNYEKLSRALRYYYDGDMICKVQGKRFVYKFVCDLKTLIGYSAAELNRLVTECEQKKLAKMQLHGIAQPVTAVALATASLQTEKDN
# Outline: as §1
# ERG = biological target: T4, ERG (Homo sapiens, UniProt P11308 1-479); conditions: protein: recombinant; tags: N-terminal GST; dsDNA, one strand shown
# T4 sequence: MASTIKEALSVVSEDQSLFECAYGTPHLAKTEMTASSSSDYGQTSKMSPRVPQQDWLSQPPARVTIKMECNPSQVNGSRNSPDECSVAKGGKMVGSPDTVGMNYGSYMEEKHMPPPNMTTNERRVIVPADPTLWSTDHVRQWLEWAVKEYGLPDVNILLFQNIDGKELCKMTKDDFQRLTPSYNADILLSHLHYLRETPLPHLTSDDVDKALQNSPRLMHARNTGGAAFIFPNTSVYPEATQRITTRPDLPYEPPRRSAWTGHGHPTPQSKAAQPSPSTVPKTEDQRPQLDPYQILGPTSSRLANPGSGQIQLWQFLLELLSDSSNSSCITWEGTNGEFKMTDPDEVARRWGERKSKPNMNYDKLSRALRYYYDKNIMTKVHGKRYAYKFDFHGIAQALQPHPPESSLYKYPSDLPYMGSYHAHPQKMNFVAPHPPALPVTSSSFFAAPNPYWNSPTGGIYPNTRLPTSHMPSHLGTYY
# Outline: as §1
# ELF1 = ELF1 (Homo sapiens, UniProt P32519 1-619); conditions: protein: recombinant; tags: N-terminal GST; dsDNA, one strand shown
# Chain of ELF1 (P32519 whole entry): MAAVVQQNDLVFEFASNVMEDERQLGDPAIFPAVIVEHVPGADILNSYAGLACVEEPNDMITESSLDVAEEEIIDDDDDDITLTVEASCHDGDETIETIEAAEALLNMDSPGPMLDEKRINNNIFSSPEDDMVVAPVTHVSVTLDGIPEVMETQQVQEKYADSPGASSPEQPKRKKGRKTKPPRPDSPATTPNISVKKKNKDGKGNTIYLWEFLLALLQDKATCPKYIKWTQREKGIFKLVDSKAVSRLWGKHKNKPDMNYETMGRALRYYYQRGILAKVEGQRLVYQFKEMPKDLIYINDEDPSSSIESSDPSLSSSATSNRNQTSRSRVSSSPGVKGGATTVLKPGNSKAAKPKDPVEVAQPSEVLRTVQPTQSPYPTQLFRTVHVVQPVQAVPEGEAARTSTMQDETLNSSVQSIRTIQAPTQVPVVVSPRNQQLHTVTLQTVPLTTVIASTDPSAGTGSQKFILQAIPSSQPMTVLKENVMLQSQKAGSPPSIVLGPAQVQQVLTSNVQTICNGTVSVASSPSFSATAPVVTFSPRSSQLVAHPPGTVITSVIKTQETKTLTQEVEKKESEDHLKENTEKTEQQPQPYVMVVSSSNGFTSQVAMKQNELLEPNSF
# Outline: as §1
# EHF = biological target: T5, EHF (Homo sapiens, UniProt Q9NZC4 1-300); conditions: protein: recombinant; tags: N-terminal GST; dsDNA, one strand shown
# T5 sequence: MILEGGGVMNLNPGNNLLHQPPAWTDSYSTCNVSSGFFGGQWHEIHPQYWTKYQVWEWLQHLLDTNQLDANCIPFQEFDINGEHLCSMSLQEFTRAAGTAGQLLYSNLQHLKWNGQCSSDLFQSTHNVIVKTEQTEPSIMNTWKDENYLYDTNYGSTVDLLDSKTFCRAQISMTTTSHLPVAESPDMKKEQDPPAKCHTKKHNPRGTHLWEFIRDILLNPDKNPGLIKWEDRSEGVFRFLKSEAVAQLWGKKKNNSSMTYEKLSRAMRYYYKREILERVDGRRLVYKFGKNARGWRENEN
# Outline: as §1
# SPI1 = SPI1 (Homo sapiens, UniProt P17947 1-270); conditions: protein: recombinant; tags: N-terminal GST; dsDNA, one strand shown
# Outline: as §1
# SPIB = SPIB (Homo sapiens, UniProt Q01892 1-262); conditions: protein: recombinant; tags: N-terminal GST; dsDNA, one strand shown
# Chain of SPIB (Q01892 whole entry): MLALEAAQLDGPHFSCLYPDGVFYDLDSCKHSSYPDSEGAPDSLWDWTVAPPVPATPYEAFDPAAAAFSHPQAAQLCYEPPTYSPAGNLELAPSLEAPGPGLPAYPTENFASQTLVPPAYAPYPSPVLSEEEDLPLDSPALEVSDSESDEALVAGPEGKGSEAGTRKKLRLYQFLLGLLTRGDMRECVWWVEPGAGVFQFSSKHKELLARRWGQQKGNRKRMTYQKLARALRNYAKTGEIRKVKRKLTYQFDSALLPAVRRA
# Outline: as §1
# ELK3 = biological target: T6, ELK3 (Homo sapiens, UniProt P41970 1-407); conditions: protein: recombinant; tags: N-terminal GST; dsDNA, one strand shown
# T6 sequence: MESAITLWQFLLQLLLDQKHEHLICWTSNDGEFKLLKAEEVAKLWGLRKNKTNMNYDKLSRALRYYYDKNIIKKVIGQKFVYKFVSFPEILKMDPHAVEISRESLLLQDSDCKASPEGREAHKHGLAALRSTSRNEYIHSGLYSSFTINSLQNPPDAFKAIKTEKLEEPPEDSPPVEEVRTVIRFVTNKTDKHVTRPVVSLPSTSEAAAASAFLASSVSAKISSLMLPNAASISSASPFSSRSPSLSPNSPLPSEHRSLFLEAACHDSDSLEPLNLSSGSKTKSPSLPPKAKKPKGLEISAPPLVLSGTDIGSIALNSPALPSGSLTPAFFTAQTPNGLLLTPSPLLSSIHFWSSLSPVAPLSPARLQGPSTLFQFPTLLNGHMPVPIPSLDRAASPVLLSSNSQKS
# Outline: as §1
# FEV = biological target: T7, FEV (Homo sapiens, UniProt Q99581 1-238); conditions: protein: recombinant; tags: N-terminal GST; dsDNA, one strand shown
# T7 sequence: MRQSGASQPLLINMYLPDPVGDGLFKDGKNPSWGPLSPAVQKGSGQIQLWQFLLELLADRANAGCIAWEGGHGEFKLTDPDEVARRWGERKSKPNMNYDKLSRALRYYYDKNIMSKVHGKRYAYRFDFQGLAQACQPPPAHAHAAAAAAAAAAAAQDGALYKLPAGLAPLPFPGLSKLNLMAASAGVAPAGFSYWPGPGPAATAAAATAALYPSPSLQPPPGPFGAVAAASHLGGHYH
# Outline: as §1
# ETV5 = ETV5 (Homo sapiens, UniProt P41161 1-510); conditions: protein: recombinant; tags: N-terminal GST; dsDNA, one strand shown
# Chain of ETV5 (P41161 whole entry): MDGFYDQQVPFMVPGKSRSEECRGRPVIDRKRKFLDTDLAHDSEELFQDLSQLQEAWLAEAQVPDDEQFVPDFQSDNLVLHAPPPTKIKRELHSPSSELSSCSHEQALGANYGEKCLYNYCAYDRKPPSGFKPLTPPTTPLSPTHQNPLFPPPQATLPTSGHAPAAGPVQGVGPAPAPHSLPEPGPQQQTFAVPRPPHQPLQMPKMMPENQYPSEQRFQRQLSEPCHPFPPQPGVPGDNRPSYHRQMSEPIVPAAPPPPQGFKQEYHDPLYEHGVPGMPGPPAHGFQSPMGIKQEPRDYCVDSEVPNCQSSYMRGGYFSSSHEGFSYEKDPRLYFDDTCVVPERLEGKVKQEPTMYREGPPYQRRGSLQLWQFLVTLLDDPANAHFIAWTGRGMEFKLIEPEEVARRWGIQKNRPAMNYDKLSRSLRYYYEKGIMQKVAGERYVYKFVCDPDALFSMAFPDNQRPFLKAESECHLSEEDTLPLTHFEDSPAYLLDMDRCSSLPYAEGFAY
# Outline: as §1
# HSF1 = HSF1 (Homo sapiens, UniProt Q00613 1-529); conditions: protein: recombinant; tags: N-terminal GST; chain copies: 3; dsDNA, one strand shown
# Chain of HSF1 (Q00613 whole entry): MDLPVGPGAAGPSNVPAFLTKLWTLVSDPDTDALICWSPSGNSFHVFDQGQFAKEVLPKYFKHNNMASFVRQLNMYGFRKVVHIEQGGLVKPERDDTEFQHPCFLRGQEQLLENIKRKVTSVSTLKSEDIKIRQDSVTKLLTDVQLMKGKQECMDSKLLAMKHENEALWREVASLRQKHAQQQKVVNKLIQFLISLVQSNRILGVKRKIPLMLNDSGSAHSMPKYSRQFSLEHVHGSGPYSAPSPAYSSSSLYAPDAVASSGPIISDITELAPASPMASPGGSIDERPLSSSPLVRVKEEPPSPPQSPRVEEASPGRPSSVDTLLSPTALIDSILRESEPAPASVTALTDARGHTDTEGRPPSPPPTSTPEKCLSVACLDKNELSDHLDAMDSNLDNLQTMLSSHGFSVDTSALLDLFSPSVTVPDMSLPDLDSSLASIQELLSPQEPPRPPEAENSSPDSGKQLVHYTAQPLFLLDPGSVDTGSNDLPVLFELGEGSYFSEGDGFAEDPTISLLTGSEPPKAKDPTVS
# Outline: as §1
# SPIC = biological target: T8, SPIC (Homo sapiens, UniProt Q8N5J4 1-248); conditions: protein: recombinant; tags: N-terminal GST; dsDNA, one strand shown
# T8 sequence: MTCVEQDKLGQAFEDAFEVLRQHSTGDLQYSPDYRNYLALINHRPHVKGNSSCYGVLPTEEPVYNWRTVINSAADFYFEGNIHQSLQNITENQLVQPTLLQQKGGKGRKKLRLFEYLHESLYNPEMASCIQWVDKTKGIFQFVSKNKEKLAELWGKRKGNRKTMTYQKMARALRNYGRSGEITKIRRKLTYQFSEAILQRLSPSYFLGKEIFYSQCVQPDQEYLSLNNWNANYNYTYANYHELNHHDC
# Outline: as §1
# ELF4 = ELF4 (Homo sapiens, UniProt Q99607 1-663); conditions: protein: recombinant; tags: N-terminal GST; dsDNA, one strand shown
# Chain of ELF4 (Q99607 whole entry): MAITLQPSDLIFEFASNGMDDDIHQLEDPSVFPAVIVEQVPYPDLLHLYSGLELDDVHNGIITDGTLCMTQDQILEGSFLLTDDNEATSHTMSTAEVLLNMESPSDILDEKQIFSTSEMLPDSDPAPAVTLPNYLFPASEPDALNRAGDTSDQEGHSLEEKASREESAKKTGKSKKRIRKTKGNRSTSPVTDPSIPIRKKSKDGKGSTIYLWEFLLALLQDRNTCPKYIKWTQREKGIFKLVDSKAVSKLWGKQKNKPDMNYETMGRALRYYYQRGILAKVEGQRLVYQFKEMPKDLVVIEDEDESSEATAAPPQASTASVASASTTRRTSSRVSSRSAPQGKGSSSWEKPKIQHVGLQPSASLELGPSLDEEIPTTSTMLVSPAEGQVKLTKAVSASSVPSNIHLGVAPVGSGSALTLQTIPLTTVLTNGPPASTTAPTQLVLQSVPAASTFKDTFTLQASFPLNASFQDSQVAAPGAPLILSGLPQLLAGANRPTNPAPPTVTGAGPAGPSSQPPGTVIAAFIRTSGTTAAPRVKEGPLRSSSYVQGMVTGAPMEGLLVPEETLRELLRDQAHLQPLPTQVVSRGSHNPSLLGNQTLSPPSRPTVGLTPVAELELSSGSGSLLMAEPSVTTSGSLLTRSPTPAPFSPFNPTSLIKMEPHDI
# Outline: as §1
# ELK4 = biological target: T9, ELK4 (Homo sapiens, UniProt P28324-2 1-405); conditions: protein: recombinant; tags: N-terminal GST; dsDNA, one strand shown
# T9 sequence: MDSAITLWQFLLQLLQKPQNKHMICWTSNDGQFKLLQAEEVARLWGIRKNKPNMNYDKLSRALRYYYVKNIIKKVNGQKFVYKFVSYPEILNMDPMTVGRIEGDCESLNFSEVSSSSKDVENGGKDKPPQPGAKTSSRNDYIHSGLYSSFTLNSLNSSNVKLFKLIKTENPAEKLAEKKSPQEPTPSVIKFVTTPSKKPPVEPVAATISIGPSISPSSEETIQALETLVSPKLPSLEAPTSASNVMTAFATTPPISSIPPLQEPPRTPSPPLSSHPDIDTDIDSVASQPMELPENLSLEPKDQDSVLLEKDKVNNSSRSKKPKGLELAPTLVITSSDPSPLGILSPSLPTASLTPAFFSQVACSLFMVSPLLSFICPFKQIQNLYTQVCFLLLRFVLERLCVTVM
# Outline: as §1
# ETV2 = biological target: T10, ETV2 (Homo sapiens, UniProt O00321 1-342); conditions: protein: recombinant; tags: N-terminal GST; dsDNA, one strand shown
# T10 sequence: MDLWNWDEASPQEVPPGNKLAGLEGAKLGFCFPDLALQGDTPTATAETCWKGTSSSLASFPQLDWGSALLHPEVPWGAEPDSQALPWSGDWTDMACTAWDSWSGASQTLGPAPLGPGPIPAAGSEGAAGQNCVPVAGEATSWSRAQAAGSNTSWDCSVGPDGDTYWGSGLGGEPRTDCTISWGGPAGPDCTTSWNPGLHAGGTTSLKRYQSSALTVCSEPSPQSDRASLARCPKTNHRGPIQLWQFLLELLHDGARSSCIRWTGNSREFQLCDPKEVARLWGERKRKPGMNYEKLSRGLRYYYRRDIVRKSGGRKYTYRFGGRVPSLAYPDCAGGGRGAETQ
# Outline: as §1
# ELF3 = biological target: T11, ELF3 (Homo sapiens, UniProt P78545 1-371); conditions: protein: recombinant; tags: N-terminal GST; dsDNA, one strand shown
# T11 sequence: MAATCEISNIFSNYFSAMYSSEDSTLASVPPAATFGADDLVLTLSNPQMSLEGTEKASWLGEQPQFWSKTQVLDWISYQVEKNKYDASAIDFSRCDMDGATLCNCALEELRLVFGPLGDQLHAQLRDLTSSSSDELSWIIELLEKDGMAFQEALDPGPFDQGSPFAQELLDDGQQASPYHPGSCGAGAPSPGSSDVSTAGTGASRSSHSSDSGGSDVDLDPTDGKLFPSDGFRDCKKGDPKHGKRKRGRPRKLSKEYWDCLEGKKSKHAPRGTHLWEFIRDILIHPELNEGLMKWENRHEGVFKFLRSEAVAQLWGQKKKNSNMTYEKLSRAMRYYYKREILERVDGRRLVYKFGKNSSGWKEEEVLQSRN
# Outline: as §1
# CRX = CRX (Homo sapiens, UniProt O43186 1-299); conditions: protein: recombinant; tags: N-terminal GST; dsDNA, one strand shown
# Chain of CRX (O43186 whole entry): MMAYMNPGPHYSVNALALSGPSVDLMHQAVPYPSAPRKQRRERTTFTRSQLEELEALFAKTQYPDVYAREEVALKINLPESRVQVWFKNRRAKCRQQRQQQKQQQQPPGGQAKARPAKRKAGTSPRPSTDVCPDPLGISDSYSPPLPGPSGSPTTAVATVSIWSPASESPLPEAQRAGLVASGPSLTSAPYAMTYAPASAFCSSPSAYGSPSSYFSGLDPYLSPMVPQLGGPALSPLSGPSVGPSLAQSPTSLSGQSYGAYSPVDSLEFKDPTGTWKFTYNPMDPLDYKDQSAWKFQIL
# Outline: as §1
# ETV1 = ETV1 (Homo sapiens, UniProt P50549 1-477); conditions: protein: recombinant; tags: N-terminal GST; dsDNA, one strand shown
# Chain of ETV1 (P50549 whole entry): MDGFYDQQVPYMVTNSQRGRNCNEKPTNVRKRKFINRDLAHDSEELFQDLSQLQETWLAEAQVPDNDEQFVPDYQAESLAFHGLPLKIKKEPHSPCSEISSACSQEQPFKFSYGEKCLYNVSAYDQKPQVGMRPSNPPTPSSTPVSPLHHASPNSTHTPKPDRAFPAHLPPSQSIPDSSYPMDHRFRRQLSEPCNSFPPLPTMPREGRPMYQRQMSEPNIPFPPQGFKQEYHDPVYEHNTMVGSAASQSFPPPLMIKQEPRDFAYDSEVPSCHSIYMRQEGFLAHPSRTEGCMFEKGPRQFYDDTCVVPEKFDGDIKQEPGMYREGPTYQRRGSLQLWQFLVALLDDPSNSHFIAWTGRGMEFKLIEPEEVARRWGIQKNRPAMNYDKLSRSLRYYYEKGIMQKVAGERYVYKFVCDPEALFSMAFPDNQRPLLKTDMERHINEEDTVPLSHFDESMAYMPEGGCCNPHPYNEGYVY
# Outline: as §1
sequence,measurement,setting,value
TACGCC,binding signal,FLI1,"1.39 fold enrichment (6-mer frequency, TF over GST control)"
same,binding signal,ELK1,"1.22 fold enrichment (6-mer frequency, TF over GST control)"
same,binding signal,GABPA,"1.3 fold enrichment (6-mer frequency, TF over GST control)"
same,binding signal,ERG,"1.16 fold enrichment (6-mer frequency, TF over GST control)"
same,binding signal,ELF1,"1.28 fold enrichment (6-mer frequency, TF over GST control)"
same,binding signal,EHF,"1.18 fold enrichment (6-mer frequency, TF over GST control)"
same,binding signal,SPI1,"1.18 fold enrichment (6-mer frequency, TF over GST control)"
same,binding signal,SPIB,"1.18 fold enrichment (6-mer frequency, TF over GST control)"
same,binding signal,ELK3,"1.23 fold enrichment (6-mer frequency, TF over GST control)"
same,binding signal,FEV,"1.25 fold enrichment (6-mer frequency, TF over GST control)"
same,binding signal,ETV5,"1.26 fold enrichment (6-mer frequency, TF over GST control)"
same,binding signal,HSF1,"1.17 fold enrichment (6-mer frequency, TF over GST control)"
same,binding signal,SPIC,"1.32 fold enrichment (6-mer frequency, TF over GST control)"
same,binding signal,ELF4,"1.29 fold enrichment (6-mer frequency, TF over GST control)"
same,binding signal,ELK4,"1.24 fold enrichment (6-mer frequency, TF over GST control)"
same,binding signal,ETV2,"1.02 fold enrichment (6-mer frequency, TF over GST control)"
same,binding signal,ELF3,"1.14 fold enrichment (6-mer frequency, TF over GST control)"
same,binding signal,CRX,"1.2 fold enrichment (6-mer frequency, TF over GST control)"
same,binding signal,ETV1,"1.22 fold enrichment (6-mer frequency, TF over GST control)"
